# According to PubChem BioAssay (Tox21):
# Where “and” joins values, the source holds several entries; their conditions need not be identical. Equal entries are not always repeated. Unmarked numbers belong to inactive results. Records with an inconclusive call do not appear. Where a call stands in place of a potency, no number is given. Calls of active or inactive are those of the source. Unless noted, calls follow the shape of the dose curve; as a rule, active = well fitted curve in the direction sought with a large enough effect in the repeat runs; inconclusive = weak or mixed curves; inactive = no such curve, though single readings can be large; an effect the other way counts as inactive or inconclusive.
# What was measured:
# [1] = qHTS assay for small molecules that induce genotoxicity in human embryonic kidney cells expressing luciferase-tagged ATAD5 (AID 651632); also: nearly all actives have a fitted effect of over 15% in size
# Outline: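 Increased luciferase signal from ATAD5-tagged reporter cells indicates DNA-damage-driven ATAD5 induction. HEK293T cells are treated for 16 hr at 37C before detection with Amplite.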
# [2] = qHTS assay to test for compound auto fluorescence at 535 nm (green) in HepG2 cells (AID 720675)
# [3] = qHTS assay to test for compound auto fluorescence at 460 nm (blue) in HEK293 cells (AID 720678)
# Outline: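 Blue read-out at excitation 405 nm and emission 460 nm follows overnight compound exposure of HEK293 cells at 37C in 5% CO2. Activity is given as auto fluorescence equivalency to triamterene.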
# [4] = qHTS assay to test for compound auto fluorescence at 535 nm (green) in HEK293 cells (AID 720680)
# [5] = qHTS assay to test for compound auto fluorescence at 460 nm (blue) in HEK293 cell free culture (AID 720681)
# Outline: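 Test compounds were pinned into cell-free culture medium (DMEM with 10% FBS) and fluorescence was read directly at Ex/Em 405/460 nm. Signals were expressed as fluorescence equivalents of triamterene, with DMSO vehicle as control.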
# [6] = qHTS assay to test for compound auto fluorescence at 535 nm (green) in HEK293 cell free culture (AID 720682)
# Outline: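 Each library compound, or DMSO control, is added by pintool to medium alone, comprising DMEM and 10% FBS. Emission at 535 nm following 485 nm excitation is quantified against fluorescein.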
# [7] = qHTS assay to test for compound auto fluorescence at 460 nm (blue) in HepG2 cell free culture (AID 720685)
# Outline: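 Compound (23 nL) or DMSO pinned into cell-free MEM with 10% FBS; blue fluorescence read at 405/460 nm excitation/emission, expressed as auto-fluorescence equivalency to triamterene.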
# [8] = qHTS assay to test for compound auto fluorescence at 535 nm (green) in HepG2 cell free culture (AID 720686)
# [9] = qHTS assay for identifying genotoxic compounds that show differential cytotoxicity against isogenic chicken DT40 cell lines with known DNA damage response pathways - Rev3 mutant cell line (AID 743014); also: nearly all actives have a fitted effect of over 55% in size; also: potency is read from the fitted curve at half-maximal effect
# [10] = qHTS assay to identify small molecule antagonists of the estrogen related receptor signaling pathway with the pleiotropic PPARgamma coactivator (PGC) from Tox21 10K library (AID 1224841; call rule not given here; also: actives are mostly falling curves and most rising ones were filed inactive; nearly all actives have a fitted effect of over 50% in size; also: potency is read from the fitted curve at half-maximal effect)
# Outline: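 Antagonism in this quantitative HTS is taken from loss of luciferase signal in PGC/ERR cells. Cells (2,000/well) are treated with compounds in DMSO after a 6 h settling period and read by One-Glo luminescence after 18 h.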
# [11] = target: Thyrotropin receptor (Homo sapiens) (UniProt P16473); assay: qHTS assay to identify small molecule agonists of the thyroid stimulating hormone receptor (TSHR) signaling pathway (AID 1224843; calls by dose curve; also: nearly all actives have a fitted effect of over 45% in size)
# Chain of Thyrotropin receptor (Homo sapiens) (P16473 whole entry, looked up): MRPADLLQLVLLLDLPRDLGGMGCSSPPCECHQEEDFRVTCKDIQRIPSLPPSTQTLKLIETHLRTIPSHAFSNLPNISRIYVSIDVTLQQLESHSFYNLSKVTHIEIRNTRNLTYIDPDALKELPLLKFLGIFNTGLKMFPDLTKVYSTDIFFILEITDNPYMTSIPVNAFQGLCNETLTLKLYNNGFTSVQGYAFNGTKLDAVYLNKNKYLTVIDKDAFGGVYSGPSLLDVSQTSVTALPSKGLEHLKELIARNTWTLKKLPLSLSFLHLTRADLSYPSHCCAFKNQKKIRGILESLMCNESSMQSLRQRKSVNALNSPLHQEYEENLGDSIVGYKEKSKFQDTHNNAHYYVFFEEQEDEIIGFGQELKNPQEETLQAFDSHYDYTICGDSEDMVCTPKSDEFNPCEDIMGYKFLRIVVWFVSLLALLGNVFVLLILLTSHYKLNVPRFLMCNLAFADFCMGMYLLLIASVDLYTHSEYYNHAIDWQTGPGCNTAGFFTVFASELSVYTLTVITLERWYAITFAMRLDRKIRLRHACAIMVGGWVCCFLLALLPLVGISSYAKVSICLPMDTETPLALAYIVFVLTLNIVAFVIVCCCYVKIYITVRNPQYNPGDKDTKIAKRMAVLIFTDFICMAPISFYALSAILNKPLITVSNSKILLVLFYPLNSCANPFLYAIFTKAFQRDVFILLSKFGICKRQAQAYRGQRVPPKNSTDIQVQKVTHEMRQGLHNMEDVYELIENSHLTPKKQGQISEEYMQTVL
# Outline: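 Cell line HEK293 with TSHR; density 800/well. Exposure 30 min RT. Readout HTRF cAMP (cAMP-d2/anti-cAMP-cryptate), 1 h RT before reading.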
# [12] = qHTS assay to identify small molecule agonists of H2AX - cell viability counter screen (AID 1224847; calls by dose curve; also: nearly all actives have a fitted effect of over 30% in size; also: potency is read from the fitted curve at half-maximal effect)
# Outline: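 Compounds tested at 15 concentrations were incubated 3 hr at 37C with wild-type CHO-K1 cells; cellular ATP-based luminescence (CellTiter-Glo) indicated viability.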
# [13] = qHTS assay to identify small molecule antagonists of the estrogen related receptor (ERR) signaling pathway from Tox21 library (AID 1224848); also: nearly all actives have a fitted effect of over 50% in size; also: potency is read from the fitted curve at half-maximal effect
# Outline: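 Screening used an ERR reporter line supplied by NTP, exposed for 18 h at 37 C to library compounds delivered in DMSO. Signal was luciferase luminescence developed with ONE-Glo at room temperature for 30 min.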
# [14] = qHTS RealTime-Glo MT Cell Viability Assay in HEK293 cells - 8 hour (AID 1224887); also: nearly all actives have a fitted effect of over 50% in size; also: potency is read from the fitted curve at half-maximal effect
# Outline: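 Nonlytic bioluminescent viability monitoring. HEK293 at 600 cells/well with reagent; 5 h settle; compound transfer by pintool; plates held at 37 C and read at set time points.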
# [15] = target: Estrogen receptor (Homo sapiens) (UniProt P03372); assay: qHTS assay to identify small molecule antagonists of the estrogen receptor alpha (ER-alpha) signaling pathway using the BG1 cell line in the presence of 0.1 nM 17-beta-estradiol (AID 1259244); also: nearly all actives have a fitted effect of over 50% in size; also: potency is read from the fitted curve at half-maximal effect
# Chain of Estrogen receptor (Homo sapiens) (P03372 whole entry, looked up): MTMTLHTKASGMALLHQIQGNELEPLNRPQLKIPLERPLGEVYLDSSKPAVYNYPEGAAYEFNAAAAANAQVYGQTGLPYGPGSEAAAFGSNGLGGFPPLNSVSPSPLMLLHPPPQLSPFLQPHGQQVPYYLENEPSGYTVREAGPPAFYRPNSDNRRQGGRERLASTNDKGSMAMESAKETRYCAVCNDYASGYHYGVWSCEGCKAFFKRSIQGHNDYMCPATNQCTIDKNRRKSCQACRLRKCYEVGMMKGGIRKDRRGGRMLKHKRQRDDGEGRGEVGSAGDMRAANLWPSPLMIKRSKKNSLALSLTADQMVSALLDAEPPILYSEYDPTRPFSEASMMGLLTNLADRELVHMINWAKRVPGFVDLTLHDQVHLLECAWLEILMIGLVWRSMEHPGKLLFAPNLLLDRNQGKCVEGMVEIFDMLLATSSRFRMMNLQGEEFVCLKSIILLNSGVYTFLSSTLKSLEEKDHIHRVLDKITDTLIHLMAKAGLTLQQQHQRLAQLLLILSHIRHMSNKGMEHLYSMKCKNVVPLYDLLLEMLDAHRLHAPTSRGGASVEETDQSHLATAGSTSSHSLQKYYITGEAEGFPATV
# Outline: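 After 5 days in hormone-depleted medium (charcoal-stripped serum, no phenol red), VM7Luc4E2 cells were seeded, incubated 24 h, then co-treated with compound and 0.1 nM (final) estradiol for 22 h before luminescence detection.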
# [16] = target: Thyrotropin-releasing hormone receptor (Homo sapiens) (UniProt P34981); assay: qHTS assay to identify small molecule antagonists of the thyrotropin-releasing hormone receptor (TRHR) signaling pathway (AID 1346877; active = well fitted inhibition curve with a large enough effect in the repeat runs, not every such curve was filed as active; also: series mostly up to about 51 µM)
# Chain of Thyrotropin-releasing hormone receptor (Homo sapiens) (P34981 whole entry, looked up): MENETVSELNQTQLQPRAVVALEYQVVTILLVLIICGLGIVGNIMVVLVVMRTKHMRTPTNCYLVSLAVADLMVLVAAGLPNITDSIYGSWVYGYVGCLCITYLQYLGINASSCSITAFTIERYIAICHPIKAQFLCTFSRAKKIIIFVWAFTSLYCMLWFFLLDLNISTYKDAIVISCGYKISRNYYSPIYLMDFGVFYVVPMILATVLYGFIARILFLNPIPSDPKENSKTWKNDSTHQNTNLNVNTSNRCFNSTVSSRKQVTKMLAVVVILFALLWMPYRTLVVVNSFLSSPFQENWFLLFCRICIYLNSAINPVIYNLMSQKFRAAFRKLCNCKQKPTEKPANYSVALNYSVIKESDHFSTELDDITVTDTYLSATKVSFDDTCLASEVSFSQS
# Outline: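 Cells (TRHR-HEK293) are plated and kept 18 h at 37 °C/5% CO2. A calcium-sensitive dye is added for 2 h, compound follows for 5 min at room temperature, and TRH is then given at 1 nM final.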
# [17] = qHTS assay to identify small molecule agonists of the estrogen receptor beta (ER-beta) signaling pathway - cell viability counter screen (AID 1259380); also: nearly all actives have a fitted effect of over 30% in size; also: potency is read from the fitted curve at half-maximal effect
# Outline: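 Same-well viability counter screen. Cells: ER-beta-UAS-bla HEK293T, plated 6 hr before compound, in 2% charcoal-stripped FBS. Compound exposure 16 hr, 37C; viability by CellTiter-Glo luminescence after 30 min at room temperature.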
# [18] = target: Thyrotropin receptor (Homo sapiens) (UniProt P16473); assay: qHTS assay to identify small molecule antagonists of the thyroid stimulating hormone receptor (TSHR) signaling pathway (AID 1259385; calls by dose curve; also: nearly all actives have a fitted effect of over 20% in size; also: potency is read from the fitted curve at half-maximal effect)
# Outline: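 TSHR-HEK293 cells were plated and held 18 h at 37C/5% CO2, then given compound plus Ro20-1724 and stimulated with TSH at 1.5 ng/mL final. After 30 min at room temperature, cAMP was detected with cAMP-d2/anti-cAMP-cryptate (1 h) by fluorescence.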
# [19] = qHTS assay to identify small molecule agonists of the progesterone receptor (PR) signaling pathway - cell viability counter screen (AID 1346799; calls by dose curve; also: nearly all actives have a fitted effect of over 45% in size; also: potency is read from the fitted curve at half-maximal effect)
# Outline: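 Multiplexed viability read: CellTiter-Glo luminescence, 30 min RT, following LiveBLAzer FRET measurement on PR-UAS-bla HEK293T cells exposed to compounds 16 hr.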
# [20] = target: Estrogen receptor beta (Homo sapiens) (UniProt Q92731); assay: qHTS assay to identify small molecule agonists of the estrogen receptor beta (ER-beta) signaling pathway (AID 1259377; active = well fitted activation curve with a large enough effect in the signal ratio in the repeat runs, not every such curve was filed as active; the % refers to the signal ratio)
# Chain of Estrogen receptor beta (Homo sapiens) (Q92731 whole entry, looked up): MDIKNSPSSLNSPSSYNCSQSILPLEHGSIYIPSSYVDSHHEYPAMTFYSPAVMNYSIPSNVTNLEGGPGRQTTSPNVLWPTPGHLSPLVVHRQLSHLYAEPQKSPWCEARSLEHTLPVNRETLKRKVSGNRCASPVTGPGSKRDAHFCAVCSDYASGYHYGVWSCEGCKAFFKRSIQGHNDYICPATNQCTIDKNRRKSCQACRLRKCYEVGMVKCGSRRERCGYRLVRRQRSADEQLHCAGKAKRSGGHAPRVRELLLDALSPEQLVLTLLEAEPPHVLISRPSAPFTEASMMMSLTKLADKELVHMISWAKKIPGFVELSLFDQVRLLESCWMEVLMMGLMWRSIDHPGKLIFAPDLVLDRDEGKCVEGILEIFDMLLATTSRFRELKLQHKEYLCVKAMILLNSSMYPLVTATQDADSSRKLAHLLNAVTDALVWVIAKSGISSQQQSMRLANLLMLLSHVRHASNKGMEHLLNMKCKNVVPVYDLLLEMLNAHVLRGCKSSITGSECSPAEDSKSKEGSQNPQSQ
# Outline: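 Reporter cells (HEK293T, ER-beta-UAS-bla) receive compounds or DMSO after a 6 hr pre-incubation. They then incubate 16 hr at 37C/5% CO2, and fluorescence from LiveBLAzer B/G substrate is measured after 2 hours at room temperature.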
structure (smiles),measurement,setting,value
COc1cc(OC)c(OC)cc1C=O,Potency,[1],inactive
same,Potency,[2],inactive
same,Potency,[3],inactive
same,Potency,[4],inactive
same,Potency,[5],inactive
same,Potency,[6],inactive
same,Potency,[7],inactive
same,Potency,[8],inactive
same,Potency,[9],34.3 µM (active)
same,Potency,[10],21.9 µM (active)
same,Potency,[11],inactive
same,Potency,[12],inactive
same,Potency,[13],18.7 µM (active)
same,Potency,[14],inactive
same,Potency,[15],59.3 µM (active)
same,outcome,[16],inactive
O=C1C(I)=CC(=C(c2cc(I)c(O)c(I)c2)c2ccccc2C(=O)O)C=C1I,Potency,[1],inactive
same,Potency,[2],inactive
same,Potency,[3],inactive
same,Potency,[4],inactive
same,Potency,[5],inactive
same,Potency,[6],inactive
same,Potency,[7],inactive
same,Potency,[8],inactive
same,Potency,[9],inactive
same,Potency,[11],inactive
same,Potency,[14],inactive
same,Potency,[15],inactive
same,Potency,[17],9.44 µM (active)
same,Potency,[18],inactive
CNC(=O)Oc1cc(C)c(SC)c(C)c1,Potency,[11],inactive
same,Potency,[12],inactive
same,Potency,[18],inactive
same,Potency,[19],inactive
same,outcome,[16],inactive
OC(Cc1ccccc1Cl)(Cn1[nH]cnc1=S)C1(Cl)CC1 (stereo not drawn),Potency,[11],inactive
same,Potency,[18],inactive
same,outcome,[16],inactive
OCC(c1ccc(Cl)cc1)c1ccc(Cl)cc1,Potency,[1],inactive
same,Potency,[2],inactive
same,Potency,[3],inactive
same,Potency,[4],inactive
same,Potency,[5],inactive
same,Potency,[6],inactive
same,Potency,[7],inactive
same,Potency,[8],inactive
same,Potency,[9],1.93 µM (active)
same,Potency,[12],89.8 µM (active)
same,Potency,[14],34.7 µM (active)
same,outcome,[20],inactive
same,Potency,[17],54.5 µM (active)
same,Potency,[18],inactive
same,Potency,[19],inactive
same,outcome,[16],inactive
c1ccc2c(c1)Sc1ccccc1N2CC1CN2CCC1CC2 (stereo not drawn),Potency,[1],inactive
same,Potency,[3],inactive
same,Potency,[5],inactive
same,Potency,[6],inactive
same,Potency,[7],inactive
same,Potency,[8],inactive
same,Potency,[9],11.9 µM (active)
same,Potency,[10],inactive
same,Potency,[17],23.7 µM (active)
same,Potency,[19],13.3 µM (active)
C[C@]12CC[C@@H](O)C[C@@H]1CC[C@@H]1[C@@H]2CC[C@]2(C)C(=O)CC[C@@H]12,Potency,[12],101 µM (active)
same,Potency,[17],27.3 µM (active)
same,Potency,[19],68.6 µM (active)
O=C(Nc1ccccc1-c1ccc(Cl)cc1)c1cccnc1Cl,Potency,[1],inactive
same,Potency,[2],inactive
same,Potency,[3],inactive
same,Potency,[4],inactive
same,Potency,[5],inactive
same,Potency,[6],inactive
same,Potency,[7],inactive
same,Potency,[8],inactive
same,Potency,[9],67.4 µM (active)
same,Potency,[10],64.8 µM (active)
same,Potency,[13],32.5 µM (active)
same,outcome,[20],inactive
same,Potency,[17],14.5 µM (active)
same,outcome,[16],inactive
CCN(CC)C(=O)Cl,Potency,[10],inactive
same,Potency,[11],inactive
same,Potency,[12],inactive
same,Potency,[13],inactive
same,Potency,[14],inactive
same,Potency,[15],inactive
same,outcome,[20],inactive
same,Potency,[17],inactive
same,Potency,[18],inactive
same,Potency,[19],inactive
same,outcome,[16],inactive
Oc1c(I)cc(I)cc1I,Potency,[10],61.1 µM (active)
same,Potency,[11],inactive
same,Potency,[14],inactive
same,Potency,[18],inactive
same,Potency,[19],inactive
Oc1ccc(Cl)cc1Cc1cc(Cl)ccc1O,Potency,[11],inactive
CN1CSC(=S)N(C)C1,Potency,[2],inactive
same,Potency,[3],inactive
same,Potency,[4],inactive
same,Potency,[5],inactive
same,Potency,[6],inactive
same,Potency,[7],inactive
same,Potency,[8],inactive
same,Potency,[9],5.42 µM (active) and 5.43 µM (active)
same,Potency,[11],inactive
same,Potency,[12],56.4 µM (active)
same,Potency,[13],4.83 µM (active) and 13.6 µM (active)
same,Potency,[14],inactive
same,Potency,[15],13.6 µM (active) and 17.2 µM (active)
same,Potency,[17],4.31 µM (active) and 9.66 µM (active)
same,Potency,[18],inactive
same,Potency,[19],24.3 µM (active)
same,outcome,[16],inactive
Nc1cccc([N+](=O)[O-])c1,outcome,[20],inactive
Cc1cccc(C)c1[N+](=O)[O-],outcome,[20],inactive
COc1ccc(C(c2ccc(OC)cc2)C(Cl)(Cl)Cl)cc1,Potency,[2],inactive
same,Potency,[4],inactive
same,Potency,[5],inactive
same,Potency,[6],inactive
same,Potency,[7],inactive
same,Potency,[8],inactive
same,Potency,[9],44.4 µM (active)
same,Potency,[10],8.58 µM (active)
same,Potency,[12],50.2 µM (active)
same,Potency,[13],30.5 µM (active)
same,outcome,[16],inactive
Cc1cccc([N+](=O)[O-])c1C,outcome,[20],inactive
CC(C)(C)OCC1CO1 (stereo not drawn),Potency,[18],inactive
Clc1ccccc1-c1ccccc1Cl,Potency,[1],inactive
same,Potency,[2],inactive
same,Potency,[3],inactive
same,Potency,[5],inactive
same,Potency,[6],inactive
same,Potency,[7],inactive
same,Potency,[8],inactive
same,Potency,[9],inactive
same,Potency,[12],64.5 µM (active)
same,Potency,[19],inactive
Brc1ccc(Br)c(Br)c1,outcome,[20],inactive
C=CC(=O)OCCCC,Potency,[18],inactive
CO/C=C(/C(=O)OC)c1ccccc1Oc1cc(Oc2ccccc2C#N)ncn1,Potency,[1],inactive
same,Potency,[2],inactive
same,Potency,[3],inactive
same,Potency,[4],inactive
same,Potency,[5],inactive
same,Potency,[6],inactive
same,Potency,[7],inactive
same,Potency,[8],inactive
same,Potency,[9],0.103 µM (active)
same,Potency,[10],16.4 µM (active)
same,Potency,[12],0.678 µM (active)
same,Potency,[13],2.06 µM (active)
same,Potency,[15],5.18 µM (active)
same,Potency,[17],51.8 µM (active)
same,Potency,[18],61.1 µM (active)
same,outcome,[16],inactive
